Test results taken from PubChem BioAssay (NCI).
The panel holds about 83,000 compounds, 20% with a hit somewhere; the sample as a whole holds those more often.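 Cell lines were cultured in 96-well plates, exposed to a single compound concentration, and assessed for percent growth 48 hours later.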 A number with no mark means an inactive call. Active and inactive are the calls of the source. The calls were made as follows: active = growth percent below 10; inactive = the rest.

Tested on: HL-60(TB) leukemia
Experiment: NCI-60 one-dose screen, 48 h (100 = growth as untreated, 0 = no growth, -100 = all killed)
Settings: 10 µM unless noted

Row | SMILES | growth
1 | CCCCCc1nc2c(c3c1CCCC3)CCCC2 | -15.2% (active)
2 | CCN1CCN(CC(=O)Nc2ccc(-c3cn4c(n3)sc3cc(Oc5ccnc(C(=O)NC)c5)ccc34)cc2)CC1 | -35.4% (active)
3 | O=CN1N=C(c2ccc(Nc3ccnc4cc(Cl)ccc34)cc2)CC1c1ccccc1 (centres undefined) | -25.8% (active)
4 | CN=S(=O)(OCCCCCOS(=O)(=NC)c1ccc(C)cc1)c1ccc(C)cc1 (centres undefined) | 70.7%
5 | Cc1ccc(Cc2cnc(NC(=O)c3ccc4noc(-c5ccccc5)c4c3)s2)cc1 | 97.7%
6 | COc1cc(-c2nc3occn3c2-c2ccnc(NCCCNS(=O)(=O)c3ccccc3)n2)ccc1F | 39.6%
7 | CCCCNC(=O)c1cc(NCc2cc(O)ccc2O)ccc1O | 3.56% (active)
8 | c1csc(-c2c3ccc(=[N+]4CCCCC4)cc-3oc3cc(N4CCCCC4)ccc23)c1 | -35.5% (active)
9 | c1csc(-c2ccc(CNc3c4ccccc4nc4ccccc34)cc2)c1 | -56.7% (active)
10 | CC(=O)N1N=C(c2ccc(Nc3nc(Nc4ccccc4)nc(Nc4ccccc4)n3)cc2)CC1c1ccccc1 (centres undefined) | 79.3%
11 | Cc1c(Cl)cc(-n2c(=O)c3ccccc3c3ccccc3c2=O)cc1Cl | 90.8%
12 | Cc1ccc(NS(=O)(=O)c2ccc(-c3cnc(C4CC4)o3)cc2)cc1C | -1.17% (active)
13 | O=C(Nc1cccc(C2=NCCN2)c1)c1ccc(-c2ccc(C(=O)Nc3cccc(C4=NCCN4)c3)cc2)cc1 | 16%
14 | COc1ccc(-c2nc(NCCO)[nH]c(=O)c2C#N)cc1 | 103%
